Sampled rows, rich in hits. Any-hit rate of the full collection: about 4.6%.
LASV entry inh = Lassa virus entry inhibition. Lassa virus pseudotype entry inhibition, cell reporter. Potency, µM (titrated, usually from 37.9 µM), actives largely listed as inhibitors. hit rate 1.2% among 300,000; calls by dose curve; tested in HEK293 cells; further: nearly all actives have a fitted effect of over 50% in size
VACV Venus inh = inhibitors of vaccinia virus (Venus reporter); Vaccinia virus Venus reporter expression, fluorescence; Potency, µM (doses to about 36.5 µM), hits mostly inhibitors; hit rate 0.46% among 330,000; AID 720580; calls by dose curve; tested in A549 cells; further: nearly all actives have a fitted effect of over 30% in size
Vaccinia mCherry = vaccinia inhibition (mCherry reporter) | Potency, µM (titrated, usually from 36.5 µM), actives largely listed as inhibitors | Vaccinia virus mCherry reporter infection, fluorescence | hit rate 0.63% among 310,000; calls by dose curve; tested in A549 cells; further: nearly all actives have a fitted effect of over 35% in size
Marburg entry inh = blocks Marburg virus binding to or entry into cells; AID 540276; hit rate 1.8% among 300,000; Potency, µM (series often up to 37.8 µM), actives largely listed as inhibitors; Marburg virus pseudotyped entry inhibition, cell reporter; calls by dose curve; tested in HEK293 cells
HCV inh = inhibitors of hepatitis C virus infection. Huh7.5.1 HCVcc-Cre infection, luciferase reporter, 44 h. hit rate 3.4% among 340,000. Potency, µM (top dose mostly 41.8 µM), hits mostly inhibitors; active means well fitted inhibition curve with a large enough effect; inconclusive means small, poorly fitted or top-dose-only effect, or another doubt; inactive means no such curve, though single readings can be large or run the other way
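Infectious HCV cell culture screen: compound-treated cells (1,000/well, pre-plated 4 h) are infected with HCVcc-Cre at roughly 0.5 moi and grown 44 h. Infection is quantified by luciferase signal after 15 min substrate incubation at room temperature.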
Hits are given with their value; - = inactive; ? = inconclusive; . = no result given; ! = repeats disagree; [ ] = dose if it differs, or a comment.

SMILES	LASV entry inh	VACV Venus inh	Vaccinia mCherry	Marburg entry inh	HCV inh
Cc1cccc(Nc2nc(-c3ccc(F)cc3)cs2)n1	13µM	-	-	?	?
CC(C)c1ccc(/C=C/C(=O)Nc2nncs2)cc1	8.9µM	-	-	?	?
COC(=O)C1=C(N)Oc2cc(C)[nH]c(=O)c2[C@@H]1c1ccncc1	.	.	.	-	.
COc1cc(C(=O)Nc2nc(-c3ccc(Cl)cc3)c(C)s2)ccc1OCC(=O)Nc1ccc(F)cc1	10µM	-	-	?	?
O=C(c1ccc2c3c(cccc13)CC2)C1CCCN(C(=O)c2cccnc2)C1 (configuration not stated)	.	-	-	.	-
O=C(NCc1ccco1)/C(=C/c1ccc(C(F)(F)F)cc1)c1nc2ccccc2[nH]1	?	.	.	-	?
CC(=O)Nc1nc2cc3c(cc2s1)OCO3	.	-	-	.	-
CCOCCCNCC(=O)NC1(C)C2CCC(C2)C1(C)C (configuration not stated)	-	-	-	-	-
CN1CCN(c2nc(-c3ccccc3O)nc3ccccc23)CC1	-	-	-	-	?
COc1ccc(O[C@H]2C=C[C@@H](c3ccccc3)O[C@H]2COC(=O)CCC(C)=NO[C@H](C)CN2CCCc3nc(C)c(C)cc32)cc1	.	.	.	-	.
CC(C)CCNC(=O)c1ccc2nc(Cc3ccccc3)oc2c1	?	-	-	.	.
O=C(Cn1c2ccccc2c(=O)c2ccccc21)N/N=C/c1ccc(N2CCCC2)c([N+](=O)[O-])c1	-	-	-	-	?
Cc1ccc(C(=O)NC(=S)/C=C2\N(C)c3ccccc3C2(C)C)cc1	.	.	.	-	11µM
O=C(C1CCCN(S(=O)(=O)c2cccc3nonc23)C1)N1CCN(c2cccc(Cl)c2)CC1 (configuration not stated)	-	-	-	23µM!	7.9µM
Cc1ccc(/C=C2\SC(=S)N(CCCC(=O)NC3CCCC3)C2=O)cc1	1.12µM	-	-	?	-
COc1cc(/C=N/NC(=O)c2ccc(COc3cc(C)ccc3C(C)C)cc2)cc(OC)c1O	?	-	-	?	?
O=C(Nc1ccc([N+](=O)[O-])cc1)Nc1nc(-c2ccc(Cl)s2)cs1	?	5.62µM	?	?	?
COc1ccc(CCNC(=O)c2ccc3c(c2)CCN3S(=O)(=O)c2ccc(C)cc2)cc1	?	-	-	-	.
CCCC12CN3CC(C)(CN(C1)C3c1ccc(OCc3ccccc3)cc1)C2=O (configuration not stated)	-	-	-	-	.
Nc1nc2c(ncn2C2OC(COC(=O)c3ccccc3)C(OC(=O)c3ccccc3)C2OC(=O)c2ccccc2)c(=O)[nH]1 (configuration not stated)	.	-	-	.	.
O=C(CN1C(=O)C(c2ccc(F)cc2)=NC12CCCCCC2)Nc1ccccc1Cl	-	-[7.34 µM]	-[7.34 µM]	?	.
OCCNCc1ccc(OCc2ccc(Cl)cc2Cl)cc1	-	-	-	?	?
CCn1cc(C(=O)Nc2cccc(Cl)c2)c2cc(OC)c(OC)cc2c1=O	-	-	-	-	.
COc1cc(C)c(CN2C[C@H](Sc3ccccn3)C[C@H]2C(=O)N(C)C)cc1C	.	-	-	.	.
COc1ccccc1N(CC(=O)NCCSc1ccccc1)S(=O)(=O)c1ccc(C)cc1	?	-	-	?	.
SMILES	LASV entry inh	VACV Venus inh	Vaccinia mCherry	Marburg entry inh	HCV inh
CCOC(=S)SCC(=O)Nc1nc(-c2ccc(Br)cc2)cs1	8.91µM	?	?	?	?
CCc1ccc(-c2cc(C(F)(F)F)n3nc(C(=O)Nc4c(C)nn(Cc5ccc(F)cc5)c4C)cc3n2)s1	-	.	.	?	1.58µM
COc1cc(CNCCc2c[nH]c3ccccc23)cc(Cl)c1OCC(N)=O	-	-	-	?	?
CC(C)C(=O)NC(=S)/C=C1/N(C)c2ccccc2C1(C)C	-	-	-	-	?
COc1ccc2c(c1)CCc1cnc(-n3ncc(C(=O)NCCCN4CCOCC4)c3C)nc1-2	.	-	?	.	.
CN(C)CCCN(C(=O)c1cc(-c2cccs2)nc2ccccc12)c1nc2ccc(F)cc2s1	6.31µM	?	?	?	?
O=C(Nc1cccc(S(=O)(=O)N2CCCC2)c1)c1cc(-c2ccccn2)nc2ccccc12	?	-	-	7.9µM	?
COc1ccc(-c2ccc(CNc3ccc4[nH]c(=O)[nH]c4c3)o2)cc1Cl	-	-	-	?	.
CC(C)C1C(=O)N(Cc2cn(CC3CCCCC3)nn2)CCS(=O)(=O)N1Cc1ccc(-c2ccc(Cl)cc2)cc1 (configuration not stated)	?	?	10µM	.	.
CCn1c(=O)c(=O)[nH]c2cc(C(=O)NC3CCCc4ccccc43)ccc21 (configuration not stated)	?	.	.	21µM	?
CCCOC(=O)C1=C(C)NC2=C(C(=O)C(C(=O)OC)C(C)C2)C1c1ccc(N(CC)CC)cc1 (configuration not stated)	?	-	-	?	10µM
CCN(CC)c1ccc(/C=N/Nc2ccc(C)cc2)c(O)c1	-	-	-	-	-
O=C(CC12CC3CC(CC(C3)C1)C2)N/N=C\c1ccc[nH]1	-	-	-	-	-
O=C(Nc1ccccc1)Nc1nnc(CSCc2ccccc2Cl)s1	-	?	?	-	-
CCOC(=O)C1=C(c2ccccc2)NC(SCC(=O)Nc2ccccc2C)=C(C#N)C1c1ccco1 (configuration not stated)	?	.	.	23µM	?
COc1ccccc1NC(=O)c1ccc(NC(=O)COC(=O)C(C)C)cc1	-	-	-	-	-
Cc1c(C(=O)NCC(C)(C)CN(C)C)cnn1-c1nccc(-c2ccccc2F)n1	.	-	-	.	.
c1ccc(CN2CCN(c3nc(-c4ccccc4)nc(-n4ccnc4)n3)CC2)cc1	-	.	.	?	11.2µM
COc1ccccc1C(NC(C)=O)c1cc(Cl)c2cccnc2c1O (configuration not stated)	?	?	?	3.2µM	?
Cc1cc(NC(=O)Nc2ccccc2F)ccc1Br	?	?	-	?	13µM
C/C(=N\Nc1ncc(Cl)cc1Cl)c1ccc(C#N)cc1	-	-	-	-	-
CC(=O)Nc1ccccc1N(CC(O)Cn1c2ccccc2c2ccccc21)S(=O)(=O)c1ccc(C)cc1 (configuration not stated)	?	?	-	?	11µM
COc1ccc(N(C)S(=O)(=O)c2cccc(C(=O)N(C)Cc3ccc(C)o3)c2)cc1	5µM	-	-	?	-
Cc1cc(N2CCN(S(=O)(=O)c3ccc(Cl)c(Cl)c3)CC2)c2ccccc2n1	.	.	.	.	11.2µM
CCn1c(O)c(C(=O)C[C@@H]2NCCc3ccccc32)c(=O)n(CC)c1=S	.	.	.	-	.
O=c1c2ccccc2nc(/C=C/c2ccc(O)cc2)n1CCc1ccccc1	9.2µM	-	?	?	13µM
COc1ccc2c(c1)C(=NNc1ccc(C(=O)O)cc1)c1cc(OC)ccc1-2	.	?	?	.	14.1µM

High-throughput results from PubChem.
